Compounds with a hit are over-represented: about 9.4% of the library has one in this group of screens.
FLuc counter – firefly luciferase modulation, counter-screen for miR-21 project | purified FLuc, Km substrates, luminescence inhibition | AID 588342 | hit rate 6.9% among 360,000 | P08659 | Potency, µM (highest dose often 57.5 µM), inactives show at the top dose activity change, negative = inhibition, hits mostly inhibitors;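 note: plate controls were vehicle for no effect and reference inhibitor for full effect; nearly all actives have a fitted effect of over 55% in size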
Target sequence (P08659 whole entry, looked up): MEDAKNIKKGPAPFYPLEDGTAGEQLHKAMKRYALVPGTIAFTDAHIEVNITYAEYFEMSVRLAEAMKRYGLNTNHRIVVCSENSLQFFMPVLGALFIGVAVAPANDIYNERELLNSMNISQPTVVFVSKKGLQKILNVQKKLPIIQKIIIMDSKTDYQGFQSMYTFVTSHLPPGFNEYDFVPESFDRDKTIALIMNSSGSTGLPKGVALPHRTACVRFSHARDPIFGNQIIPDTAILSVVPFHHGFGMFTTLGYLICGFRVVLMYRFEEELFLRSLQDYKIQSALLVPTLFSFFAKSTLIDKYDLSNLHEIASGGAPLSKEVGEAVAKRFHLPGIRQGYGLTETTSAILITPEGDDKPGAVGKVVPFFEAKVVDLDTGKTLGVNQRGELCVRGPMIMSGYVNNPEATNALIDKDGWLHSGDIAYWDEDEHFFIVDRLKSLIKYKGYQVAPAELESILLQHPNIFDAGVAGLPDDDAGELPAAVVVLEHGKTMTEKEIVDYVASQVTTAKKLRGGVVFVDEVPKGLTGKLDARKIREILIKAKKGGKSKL
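Biochemical qHTS of compounds, final roughly 60 µM downward over six points, against 10 nM purified firefly luciferase using Km concentrations of substrates (10 uM D-luciferin, 10 uM ATP) in Tris acetate pH 7.5 buffer; luminescence output.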
ELG1 genotoxic – genotoxicity induction in ELG1-luciferase HEK293T cells; Potency, µM (highest dose often 46 µM), inactives show top-dose activity change, positive = activation, most hits filed as activators; HEK293T ELG1-luciferase reporter, luminescence, 16 h; hit rate 1.3% among 330,000; note: % of control where 0% means no effect; nearly all actives have a fitted effect of over 60% in size
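Luminescence read-out: rising ELG1-luciferase signal, reflecting elevated ELG1 protein under genetic stress, flags genotoxic compounds. Cells were treated for 16 hr at 37 °C before ONE-Glo detection.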
ELG1 DNA repair – inhibitors of ELG1-dependent DNA repair in HEK293T cells | HEK293T ELG1-luciferase reporter, luminescence, 16 h; DNA damage induced by 5-fluorouridine | Potency, µM (titrated, usually from 46.1 µM), for inactives: at the highest dose activity change, negative = inhibition, actives largely listed as inhibitors | hit rate 2.3% among 330,000 | AID 504467; note: % is set by controls: 0 for no effect and ±100 for the full control effect; nearly all actives have a fitted effect of over 55% in size
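5-Fluorouridine DNA damage + compound/DMSO, 2,000 cells/well, 16 h, 37 °C/5% CO2. ONE-Glo, 30 min RT, luminescence. Readout = decrease in reporter signal.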
Rab9 promoter act – Rab9 promoter activation | Huh7 Rab9 promoter-luciferase reporter, luminescence, 24 h | AID 485297 | Potency, µM (doses to about 9.22 µM), inactives show top-dose activation, negative = inhibition, most hits filed as activators | hit rate 2.8% among 320,000; note: % of control where 0% means no effect; nearly all actives have a fitted effect of over 60% in size
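Stable Rab9-luc Huh7, 1500 cells/well, 2 h settle; cmpd in DMSO, 24 h, 37 °C/5% CO2; luciferase reagent 10 min RT; luminescence.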
SMN2 splice enh – enhancers of SMN2 splice variant expression. HEK293 SMN2-luciferase splicing reporter, luminescence, 30-36 h. hit rate 2.8% among 210,000. AID 1458. Potency, µM (top dose mostly 46.1 µM), inactives show at the top dose activity change, positive = activation, hits mostly activators; note: % of control where 0% means no effect; nearly all actives have a fitted effect of over 55% in size
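HEK293 cells carry an SMN2 […]–luciferase reporter in which exon 7 inclusion puts luciferase in frame. Cells were plated 10-12 h before compound addition, then incubated 30-36 h at 37C. ONE-Glo luminescence was read; sodium butyrate at 4.5 mM final served as control.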
NPC1 prom act – activates the NPC1 promoter; AID 485313; Potency, µM (series often up to 9.22 µM), for the others: at the highest dose activation, actives largely listed as activators; Huh7 NPC1 promoter luciferase reporter, 24 h; hit rate 2.4% among 320,000; note: % of control where 0% means no effect; nearly all actives have a fitted effect of over 60% in size
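Stable NPC1-promoter luciferase Huh7 line; cpd (DMSO) 24 h, 37 °C, 5% CO2; Amplite luciferase reagent 10 min RT; luminescence readout. qHTS format.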
Active calls of the source: *; [ ] = another dose, or the depositor's remark. Calls come from the whole dose curve; as a rule, active = well fitted curve in the direction sought with a large enough effect; inconclusive = small, poorly fitted or top-dose-only effect, or another doubt; inactive = no such curve, though single readings can be large; an effect the other way counts as inactive or inconclusive. Potency is the fitted concentration of half-maximal effect.

For Cc1nc(-c2ccc3c(c2)OCO3)cs1 the results were FLuc counter 15µM*, ELG1 genotoxic 6%, ELG1 DNA repair inconclusive, Rab9 promoter act 14%, SMN2 splice enh inconclusive and NPC1 prom act 17%.
`Cc1nc2oc3c(NCc4ccccc4)ncnc3c2c2c1COC(C)(C)C2` gave FLuc counter -4%, ELG1 genotoxic -3%, ELG1 DNA repair 7.3µM*, Rab9 promoter act -1%, SMN2 splice enh 4% and NPC1 prom act 0%.
`C=C1CCC[C@]2(C)C[C@H]3OC(=O)[C@H](CNCCc4ccccc4OC)C3CC12` (stereo partly drawn) gave SMN2 splice enh 10%.
`O=C(CCN1C(=O)/C(=C/c2ccc3c(c2)OCO3)SC1=S)Nc1cccc(C(=O)O)c1` gave FLuc counter 21µM*, ELG1 genotoxic 2%, ELG1 DNA repair 12%, Rab9 promoter act 0% and NPC1 prom act 10%.
`CCc1cc2c(=O)c(-c3nc(C)cs3)coc2cc1OC(C)C(=O)NCCO` (stereo not drawn) gave FLuc counter 11µM*, ELG1 genotoxic -6%, ELG1 DNA repair inconclusive, Rab9 promoter act 1%, SMN2 splice enh -6% and NPC1 prom act 0%.
`COC(=O)c1c(C)[nH]c(/C=N/Nc2ccccc2)c1C` gave FLuc counter 11µM*, ELG1 genotoxic inconclusive, ELG1 DNA repair inconclusive, Rab9 promoter act 13% and NPC1 prom act 1%.
For CN1CCN(Cc2nc3ccccc3c(=O)n2Cc2nc(-c3ccccc3F)cs2)CC1 the results were FLuc counter inconclusive, ELG1 genotoxic -5%, ELG1 DNA repair 16µM*, Rab9 promoter act 0% and NPC1 prom act 2%.
`COc1ccc(C(=O)NC(C(=O)N2CCc3ccccc32)C(C)C)cc1` (stereo not drawn) gave FLuc counter 1%, ELG1 genotoxic 14%, ELG1 DNA repair inconclusive, Rab9 promoter act 0% and NPC1 prom act 2%.
For O=C(COc1ccc(Cl)cc1)Nc1ncccn1 the results were FLuc counter 19µM*, ELG1 genotoxic 21µM*, ELG1 DNA repair inconclusive, Rab9 promoter act 16%, SMN2 splice enh 8% and NPC1 prom act 13%.
Screening Cc1cccc(/C=N/NC(=O)c2cc(Br)ccc2O)n1 returned FLuc counter 24µM*, ELG1 genotoxic inconclusive, ELG1 DNA repair inconclusive, Rab9 promoter act 19% and NPC1 prom act 10%.
Screening CCNC(=S)NNC(=O)c1cc(-c2cccc(OC)c2)nc2ccccc12 returned FLuc counter 0.67µM*, ELG1 genotoxic inconclusive, ELG1 DNA repair inconclusive, Rab9 promoter act 15%, SMN2 splice enh inconclusive and NPC1 prom act 24%.
`Nc1nc(-c2ccc3c(c2)CCCC3)cs1` gave FLuc counter 2.1µM*, ELG1 genotoxic inconclusive, ELG1 DNA repair inconclusive, Rab9 promoter act 2.8µM*, SMN2 splice enh 11µM* and NPC1 prom act 2.2µM*.
For CCN(CC)c1ccc(/C=c2\sc3nc4ccccc4n3c2=O)c(O)c1 the results were FLuc counter inconclusive, ELG1 genotoxic -19%, ELG1 DNA repair inconclusive, Rab9 promoter act 2%, SMN2 splice enh -46% and NPC1 prom act 4%.
`O=C(O)c1cccnc1SCc1cn2cc(Br)ccc2n1` gave FLuc counter 24µM*, ELG1 genotoxic -2%, ELG1 DNA repair 9%, Rab9 promoter act -4%, SMN2 splice enh -1% and NPC1 prom act 0%.
For COCCOC(=O)c1c(C)nc(SCC(=O)Nc2cccc3ccccc23)c(C#N)c1-c1ccco1 the results were FLuc counter 7%, ELG1 genotoxic -9%, ELG1 DNA repair 13µM*, Rab9 promoter act 2%, SMN2 splice enh -20% and NPC1 prom act 0%.
c1ccc(CSc2ccc(-c3ccco3)nn2)cc1 was read as FLuc counter 2.4µM*, ELG1 genotoxic 8.2µM*, ELG1 DNA repair inconclusive, Rab9 promoter act 1.8µM*, SMN2 splice enh 13µM* and NPC1 prom act 4µM*.
For Cc1cccc(CNc2ncnc3ccc(-c4ccc(C(=O)N(C)C)cc4)cc23)c1 the results were SMN2 splice enh 3%.
Cc1ccc(-c2nc(CNC(=O)Nc3ccccc3)c(C)o2)cc1 was read as FLuc counter -5%.
`Cc1ccc(CCNC(=O)c2cc3n(n2)CCCN(Cc2ccc(C)cc2)C3=O)cc1` gave FLuc counter -4%.
Screening COC(=O)c1ccc(CC(=O)c2nc3ccccc3s2)cc1 returned FLuc counter 3µM*, ELG1 genotoxic inconclusive, ELG1 DNA repair inconclusive, Rab9 promoter act 2.8µM*, SMN2 splice enh 1%[1.84 µM] and NPC1 prom act inconclusive.
For N.N.O=C(O)C1(C(=O)O)CCC1.[Pt+2] the results were Rab9 promoter act 0%[46.1 µM] and NPC1 prom act 4%[46.1 µM].
`Cc1ccc(-c2nc3ccccc3s2)cc1NC(=O)c1ccc2c(c1)OCO2` gave FLuc counter 4.8µM*, ELG1 genotoxic -1%, ELG1 DNA repair inconclusive, Rab9 promoter act -3%, SMN2 splice enh -4% and NPC1 prom act 11%.
For Cc1nn2c3c(cnc2c1-c1ccc(F)cc1)C(=O)CC(c1ccccc1)C3 (stereo not drawn) the results were FLuc counter -2% and SMN2 splice enh -1%.
O=C(Nc1ccccc1)c1ccc(NCC2CCCO2)c(S(=O)(=O)N2CCOCC2)c1 (stereo not drawn) was read as FLuc counter -15%, ELG1 genotoxic -8%, ELG1 DNA repair 23µM*, Rab9 promoter act 1%, SMN2 splice enh 13% and NPC1 prom act 4%.
COc1cc2ccccc2cc1C(=O)Nc1ccc(N2CCN(C(=O)C(C)C)CC2)cc1 was read as FLuc counter -8%, ELG1 genotoxic -13%, ELG1 DNA repair inconclusive, Rab9 promoter act -1% and NPC1 prom act 2%.
COc1cccc(NC(=O)c2ccc3nc(C)sc3c2)c1 was read as FLuc counter 11µM*, ELG1 genotoxic 23µM*, ELG1 DNA repair inconclusive, Rab9 promoter act 1.1µM* and NPC1 prom act 1.6µM*.
Screening NC(=O)COc1cccc2cccnc12 returned FLuc counter 2%, ELG1 genotoxic 3%, ELG1 DNA repair 0%, Rab9 promoter act 12%, SMN2 splice enh -1% and NPC1 prom act 0%.
Cc1c(/C(O)=C2/C(=O)C(=O)N(CCN3CCOCC3)C2c2ccccn2)cnn1-c1ccccc1 (stereo not drawn) was read as FLuc counter 17µM*, ELG1 genotoxic inconclusive, ELG1 DNA repair inconclusive, Rab9 promoter act -17%, SMN2 splice enh -27% and NPC1 prom act -10%.
Cc1ccc(C(=O)C(C)OC(=O)c2ccccc2[N+](=O)[O-])cc1 (stereo not drawn) was read as FLuc counter 1.1µM*, ELG1 genotoxic 7.3µM*, ELG1 DNA repair inconclusive, Rab9 promoter act 1.6µM*, SMN2 splice enh 13µM* and NPC1 prom act 0.89µM*.

Compound activity (PubChem)
